KCNQ2 inh – rat KCNQ2 potassium channel inhibitors, primary screen, cell-based, CHO-K1, FluxOR thallium flux, B-score. Potassium voltage-gated channel subfamily KQT member 2 (Rattus norvegicus), O88943. 20 min; stronger effect = lower value. B-score at 10 µM. 1.1% of 310,000 active. AID 2156, 2009;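 active = fluorescence ratio B-score at most minus 3 library SDs, with starting brightness B-score within 2 library SDs, cut at about -5.5 in these data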
Target sequence (O88943 whole entry, looked up): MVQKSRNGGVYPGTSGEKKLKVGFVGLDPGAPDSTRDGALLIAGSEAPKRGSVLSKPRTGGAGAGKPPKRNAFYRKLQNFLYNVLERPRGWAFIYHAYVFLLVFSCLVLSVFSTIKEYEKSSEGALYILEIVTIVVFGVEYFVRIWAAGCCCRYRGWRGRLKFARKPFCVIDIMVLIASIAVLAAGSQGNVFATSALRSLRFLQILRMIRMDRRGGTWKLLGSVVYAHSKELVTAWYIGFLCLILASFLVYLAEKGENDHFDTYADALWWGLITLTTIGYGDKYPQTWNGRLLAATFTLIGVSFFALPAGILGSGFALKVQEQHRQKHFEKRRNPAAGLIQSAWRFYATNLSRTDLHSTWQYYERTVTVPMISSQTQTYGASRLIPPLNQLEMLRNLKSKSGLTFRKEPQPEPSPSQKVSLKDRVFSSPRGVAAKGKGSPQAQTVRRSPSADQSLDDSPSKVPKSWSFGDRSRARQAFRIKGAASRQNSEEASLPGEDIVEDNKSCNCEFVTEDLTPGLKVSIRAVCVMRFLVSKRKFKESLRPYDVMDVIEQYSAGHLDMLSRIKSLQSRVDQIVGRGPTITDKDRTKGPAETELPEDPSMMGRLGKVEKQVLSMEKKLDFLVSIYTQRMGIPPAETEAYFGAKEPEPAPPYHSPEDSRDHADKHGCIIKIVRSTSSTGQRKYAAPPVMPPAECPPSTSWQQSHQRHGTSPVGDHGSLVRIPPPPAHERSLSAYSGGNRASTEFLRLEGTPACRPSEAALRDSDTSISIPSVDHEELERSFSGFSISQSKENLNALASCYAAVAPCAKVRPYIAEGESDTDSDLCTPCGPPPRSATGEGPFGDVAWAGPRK
KCNQ2 enhance – potentiators of rat KCNQ2 potassium channel; Potassium voltage-gated channel subfamily KQT member 2 (Rattus norvegicus), O88943; CHO-K1 KCNQ2, FluxOR thallium flux fluorescence; stronger effect = higher value; B-score at 10 µM; 0.54% of 310,000 active;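 active = fluorescence ratio B-score at least 3 SD of library B-scores, with initial fluorescence B-score within 3 of them, cut at about 5.3 in these data; same plate scores as AID 2156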;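 note: B-score of peak minus minimum over baseline fluorescence ratio after K+ and Tl+ stimulus; positive B-score means potentiation of KCNQ2 with more thallium influx and brighter signal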
Of the large screens only hits and unclear results are named; the others gave an inactive call. The list is not random: actives were taken first. Their share in the collection is about 1.6%.

COc1ccc(S(=O)(=O)N2CCCC(C(=O)NCCC3=CCCCC3)C2)cc1 (configuration not stated)	none (no result: KCNQ2 enhance)
CCOC(=O)N1CCN(c2nc(N(c3ccccc3)c3ccccc3)nc(-n3ccnc3)n2)CC1	KCNQ2 inh -6
Cc1ccc2cc(CN(Cc3ccco3)C(=O)NCc3ccccc3)c(=O)[nH]c2c1C	none (no result: KCNQ2 enhance)
CN(Cc1ccccc1)C(=O)CCn1c(=O)oc2ccccc21	none
CC(C)CNC(=S)N(CCCO)Cc1cc2cc3c(cc2[nH]c1=O)OCCO3	none
COc1ccccc1NC(=O)CN(Cc1ccco1)C(=O)c1cc2ccccc2o1	KCNQ2 inh -7.64
CCCCCOC(=O)CSc1nc2c(c(=O)[nH]c(=O)n2C)n1Cc1ccc(Cl)cc1	none
CCn1c(SCc2c(Cl)cccc2Cl)nc2nc3c(cc2c1=O)CCCC3	KCNQ2 inh -6.7
COc1ccc(C(CCN)c2ccc3c(c2)OCO3)cc1 (configuration not stated)	none (no result: KCNQ2 enhance)
OCC1(CCc2ccccc2)CCCN(CCCC(F)(F)F)C1 (configuration not stated)	none (no result: KCNQ2 enhance)
O=C(c1ccco1)N1CCCC(c2nc3c(nnn3Cc3cccc(Cl)c3)c(=O)[nH]2)C1 (configuration not stated)	none
CC(C)(C)N(Cc1ccccc1)C(=O)COc1cccnc1[N+](=O)[O-]	none (no result: KCNQ2 enhance)
O=C(OCC(=O)N(CCc1ccccc1)Cc1ccccc1)c1cccc(O)c1	none (no result: KCNQ2 enhance)
CC(C)(C)c1ccc(CSc2nnc(-c3ccccn3)n2Cc2ccco2)cc1	KCNQ2 inh -5.6
Cc1nn(C)c(C)c1S(=O)(=O)N1CCCC(C(=O)NC2CCCCCC2)C1 (configuration not stated)	none (no result: KCNQ2 enhance)
COCc1cc(C)nc(SCC(=O)Nc2cc(C(F)(F)F)ccc2N2CCOCC2)c1C#N	KCNQ2 inh -5.6
O=C(c1cc(Cl)ccc1Cl)N1CCN(Cc2ccccc2)CC1	none (no result: KCNQ2 enhance)
COc1ccc(-c2cc(-c3ccccc3)nc(Cl)n2)cc1OC	none (no result: KCNQ2 enhance)
Cc1cc(C)n(C(=O)CNC(=O)c2cccc(F)c2)n1	none
COc1ccc(-c2cc(C(=O)NCC3CCCO3)c3cc(C)ccc3n2)cc1 (configuration not stated)	KCNQ2 inh -5.6
O=c1c(Cc2c(F)cccc2Cl)c(O)ccn1Cc1ccc(F)cc1	none (no result: KCNQ2 enhance)
Cc1ccccc1OCC(O)CN1CCN(CCN2C(=O)c3cccc4cccc(c34)C2=O)CC1 (configuration not stated)	none (no result: KCNQ2 enhance)
Cc1ccc2nc(-c3cccc(Br)c3)cc(C(=O)NCC3CCCO3)c2c1 (configuration not stated)	none (no result: KCNQ2 enhance)
COc1c(Cl)cc(-c2noc(C)c2C(=O)NCc2ccc3c(c2)OCO3)cc1Cl	KCNQ2 enhance 14
CC(=N\Nc1ccccc1)/C(=N/O)C(=O)Nc1ccccc1	KCNQ2 inh -6
Oc1ccc(O)c(Cc2nc3ccccc3s2)c1	KCNQ2 inh -5.6
CCCCN(C)CCn1c(=S)[nH]c2cc(OCC)c(OCC)cc2c1=O	KCNQ2 enhance 5.4
O=C(NCc1ccccc1Cl)c1cnccn1	none
CCN(CC)c1ccc(S(=O)(=O)Nc2cc(Cl)ccc2Cl)cc1NC(=S)NC(=O)C1CCCC1	KCNQ2 inh -7.1
COc1cccc(CN2CCN(C(=O)c3cc(-c4cccnc4)nc4ccc(C)cc34)CC2)c1	KCNQ2 inh -7.3
C/C(=C\C(=S)Nc1ccccc1)Nc1ccc2ccccc2c1	KCNQ2 inh -6.3
CC1=NN(Cc2ccccc2)C(=O)C1C(c1ccc(Cl)cc1)C(C#N)C#N (configuration not stated)	none (no result: KCNQ2 enhance)
Oc1c(CN2CCN(c3ccccc3)CC2)cc(Br)c2cccnc12	none
O=c1c2ccccc2c(-c2ccccc2)nn1Cc1c(Cl)cccc1Cl	KCNQ2 inh -5.8
CC1(C)NC(=O)N(CC(O)COc2cc3ccccc3cc2C(=O)N2CCCCC2)C1=O (configuration not stated)	none (no result: KCNQ2 enhance)
CN(C)c1ccc(-c2cc([C@H]3[C@@H]4C=CCC[C@@]4(C)C(=O)N3Cc3ccccc3)ccc2F)cc1	none (no result: KCNQ2 enhance)
CCCCNC(=O)c1onc(CSc2cccc(F)c2)c1C(=O)O	none
Cc1cccn2c(/C=N/OCc3ccc(F)cc3)c(-c3ccc(Cl)cc3)nc12	KCNQ2 inh -6.6
O=c1c(Cc2c(F)cccc2Cl)c(O)ccn1C1CCCCCC1	KCNQ2 inh -7.8
CCOc1ccccc1NC(=S)NCc1ccco1	none
Cc1ccc(NC(=O)CN(C)C(=O)C(C)OC(=O)c2ccccc2NCCO)cc1 (configuration not stated)	none (no result: KCNQ2 enhance)
Cc1ccc(N=Cc2c(O)n(C)c(=O)n(C)c2=O)nc1	none (no result: KCNQ2 enhance)
Cc1ccc(C)c(C2NC(=O)c3ccccc3N2)c1 (configuration not stated)	KCNQ2 inh -5.6
Cc1[nH]n(C(N)=S)c(=O)c1N=Nc1ccc([N+](=O)[O-])cc1Cl	none
c1ccc(Oc2nc(-c3cccnc3)nc3ccccc23)cc1	none (no result: KCNQ2 enhance)
O=C(Oc1ccccc1)n1c(=S)oc2ccccc21	none
CCOC(=O)c1c(C)[nH]c(C(=O)Cn2c(=O)c3c(ncn3CC)n(Cc3ccccc3)c2=O)c1C	none (no result: KCNQ2 enhance)
COc1ccc(N/N=C(/C(C)=O)N2CCCc3ccccc32)cc1	none (no result: KCNQ2 enhance)
CCc1ccccc1NC(=O)Cn1nnc(-c2cccnc2)n1	none (no result: KCNQ2 enhance)
COc1ccc(NC(=O)C2CCCO2)c(OC)c1 (configuration not stated)	none (no result: KCNQ2 enhance)
CCOC(=O)c1c(/N=C/C2=C(O)CCCC2=O)sc2c1CCCC2	none
COc1ccc(CCNCC(O)COc2ccc(Cl)cc2)cc1OC (configuration not stated)	none
CCN1CC(CNC(=O)c2ccc3nc(Cc4cccc(Cl)c4)oc3c2)CC1=O (configuration not stated)	none (no result: KCNQ2 enhance)
COC(=O)c1cc(-c2ccc(C)o2)nc2ccccc12	none (no result: KCNQ2 enhance)
Cc1ccc(C(=O)Nc2ccnc(-c3cccnc3)n2)cc1	none
CCOC(=O)C1=C(C)NC(C)=C(C(=O)OC)C1c1cccc(Cl)c1Cl (configuration not stated)	KCNQ2 inh -7.5
COc1ccccc1OCC(=O)NC1CCCc2ccccc21 (configuration not stated)	none (no result: KCNQ2 enhance)
Cc1ccc(-n2nc(C)c3c(C)c(CCC(=O)Nc4ccc(CN5CCCC5)cc4)c(C)nc32)cc1	KCNQ2 inh -7.9
CN(C)C(=O)c1cn(-c2ccccc2)nc1-c1cccs1	none
COc1ccc(-c2nnc(-c3ccc(F)cc3)o2)cc1	none
Cc1nn(C)c(C(=O)N/N=C/c2ccccn2)c1[N+](=O)[O-]	none
Cc1cccc(N2CCN(C(=O)c3ccc4c(c3)c(C)c(C)n4C)CC2C)c1 (configuration not stated)	KCNQ2 inh -6.1
O=C1CC(c2cc(F)ccc2F)c2cc3c(cc2N1)CCC3 (configuration not stated)	none
O=S(=O)(c1ccc(Br)cc1)N1CCN=C1SCc1cccnc1	none
Cc1ccccc1CN1CCC(n2nccc2NC(=O)CCCc2ccccc2)CC1	none
CCC(C)c1ccccc1NC(=O)Cc1coc2cc3c(cc12)CCC3 (configuration not stated)	KCNQ2 enhance 7.7
COc1ccccc1NC(=O)c1ccc(CN2CCOCC2)cc1	none (no result: KCNQ2 enhance)
Cc1ccc(N(CC(=O)NCc2ccc3c(c2)OCO3)C(=O)CCC(=O)Nc2ccccn2)cc1	none
O=C(O)c1cccc(NN=C2c3ccccc3-c3ccccc32)c1	none (no result: KCNQ2 enhance)

Compound activity: PubChem BioAssay, Johns Hopkins Ion Channel Center
